ELG1 repair inh = ELG1-dependent DNA repair inhibition. hit rate 2.3% among 330,000. Potency, µM (doses to about 46.1 µM), most hits filed as inhibitors. HEK293T ELG1-luciferase reporter, luminescence, 16 h; DNA damage induced by 5-fluorouridine. AID 504467; also: nearly all actives have a fitted effect of over 55% in size
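Quantitative HTS, concentration-response format. 2,000 cells/well co-treated with 5-fluorouridine and compound, 16 hr in 5% CO2 at 37 °C; ONE-Glo luminescence read after 30 min.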
TDP1 inh = blocks human tyrosyl-DNA phosphodiesterase 1; recombinant TDP1, AlphaScreen DNA substrate cleavage; Potency, µM (titrated, usually from 130 µM), most hits filed as inhibitors; hit rate 0.28% among 350,000; AID 485290; also: nearly all actives have a fitted effect of over 40% in size
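Steps: enzyme plus compound, 15 min RT; add biotin/phosphotyrosine-FITC oligonucleotide (15 nM final), react 5 min; add donor/acceptor beads (10 ug/ml final), 10 min; read AlphaScreen. Tdp1 at 1 nM final.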
TDP1 cell CPT = DT40-hTDP1 cell growth loss with CPT | chicken DT40 Tdp1-/-;hTDP1 cells + 20 nM CPT, ATP luminescence, 48 h | Potency, µM (doses to about 46.2 µM), actives largely listed as inhibitors | hit rate 12% among 420,000; also: nearly all actives have a fitted effect of over 55% in size
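Chicken DT40 Tdp1-/- cells stably complemented with human TDP1 were seeded at 400 cells/well in medium containing 20 nM camptothecin, exposed to pin-transferred compounds, and grown at 37 °C for at least 48 hr. Viability was read as ATP luminescence.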
TDP1 cell noCPT = qHTS for Inhibitors of human tyrosyl-DNA phosphodiesterase 1 (TDP1): qHTS in cells in absence of CPT. DT40 Tdp1-/- hTDP1 cells, no CPT, ATP luminescence, 48 h. AID 686978, 2013. Potency, µM (top dose mostly 46.2 µM), hits mostly inhibitors. hit rate 15% among 420,000; also: nearly all actives have a fitted effect of over 55% in size
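Camptothecin absent (DMSO only). Human TDP1-complemented DT40 knockout cells, 400 cells/well, 37 °C for minimum 48 hr; ATP measured via CellTiter-Glo, 30 min dark incubation, luminescence.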
Giardia kill = Giardia lamblia killing. activity change, % at 7.66 µM, hits read low. hit rate 0.15% among 340,000. Giardia lamblia trophozoite viability; in the data active = activity change below about -80%; inconclusive = between about -30% and that limit;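 also: parasites exposed to compound for two days anaerobically before the ATP read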
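Viability, read as ATP luminescence: trophozoites at 100 cells/well, compound added, 48 hrs anaerobic at 37 deg C, then 15-30 min room-temperature development before reading.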
IL1B secr inh = blocks inflammasome-driven IL-1 beta release | THP-1 LPS/ATP IL-1B secretion, AlphaLISA, 16 h; stronger effect = lower value | activity change, % at 57.5 µM | hit rate 4.7% among 360,000 | AID 743279; in the data active = activity change below about -50%; inconclusive = mostly about -30% to -49%
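THP-1 cells pretreated 1 hr with compounds (up to 57.5 uM final), then stimulated with LPS (250 ng/mL final) plus ATP (1.25 mM final); secreted IL-1B measured by AlphaLISA after 16 hr, decreased signal indicating inhibition.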
Hits are given with their value; n = inactive; u = inconclusive; x = not tested or not shown; ! = repeats disagree. This is a sample that favours compounds with a hit; in the whole collection about 19% have one here. Unless noted, calls follow the shape of the dose curve; as a rule, active = well fitted curve in the direction sought with a large enough effect; inconclusive = small, poorly fitted or top-dose-only effect, or another doubt; inactive = no such curve, though single readings can be large; an effect the other way counts as inactive or inconclusive.

SMILES	ELG1 repair inh	TDP1 inh	TDP1 cell CPT	TDP1 cell noCPT	Giardia kill	IL1B secr inh
COc1cccc(CNC(=O)Cc2c(C(=O)O)c(C)cn2C)c1	x	n	n	n	x	x
CC1CCc2nc(/C(C#N)=C/c3cccnc3)sc2C1 (centres undefined)	u	n	21µM	u	n	n
Cc1c(NC(=O)c2ccc(-c3ccccc3)cc2)cccc1C(=O)O	u	n	n	n	n	n
CCOc1ccccc1NC(=S)Nc1ncccc1C	u	n	u	29µM	n	n
COc1ccc(-c2cc(C)no2)cc1S(=O)(=O)N1CCN(c2ccc([N+](=O)[O-])cc2)CC1	n	n	u	n	n	n
Cc1ccc(N(C(=O)c2csnn2)C(C(=O)NC2CCCC2)c2cccnc2)c(C)c1 (centres undefined)	n	n	n	u	n	n
O=C(Cc1ccccc1)Oc1coc(CSc2ncccn2)cc1=O	n	n	n	n	n	n
CCc1ccc(CN(C)C(=O)C2CCC(=O)N(Cc3ccccn3)C2)cc1 (centres undefined)	n	n	n	n	n	n
COc1ccc(-n2c(C(C)n3nc(C)c([N+](=O)[O-])c3C)n[nH]c2=S)cc1 (centres undefined)	u	n	n	n	n	n
CCCOc1ccc(C(C)=O)cc1CSc1nc(O)cc(=O)[nH]1	n	n	21µM	9.2µM	n	n
CCO[C@H]1C[C@@H](c2ccc(CC)cc2)N(S(=O)(=O)c2ccc(C)cc2)C2CC(c3ccc(CC)cc3)N(S(=O)(=O)c3ccc(C)cc3)CC21 (some centres undefined)	x	x	u	u	x	n
Cc1ccc(CCNC(=O)c2c3c(nc4ccccc24)C(=O)N(C2CCCCC2)C3)cc1	x	n	20.6µM	10.3µM	x	x
O=C(Nc1cc(F)ccc1F)c1cc2nc(-c3ccco3)cc(C(F)(F)Cl)n2n1	x	n	n	n	x	x
C[C@@H]1CCCCO[C@@H](CN(C)CC2CCCCC2)[C@@H](C)CN([C@H](C)CO)C(=O)c2cc(NS(=O)(=O)c3ccc(Cl)cc3)ccc2O1	x	x	16.4µM	13µM	x	u
CC(C)OCC(O)CN1CCN(CCN2C(=O)c3cccc4cccc(c34)C2=O)CC1 (centres undefined)	n	n	n	u	n	n
CC(=O)N1CC(C)Sc2ccc(S(=O)(=O)NCCc3ccccc3)cc21 (centres undefined)	n	n	13µM	10µM	n	n
CCOc1ccc(N(CC(=O)NC2CCCC2)C(=O)CCC(=O)Nc2nccs2)cc1	n	x	n	n	u	-52
CCCCCCCCN1C(=O)[C@H](CC(=O)NCCc2ccccc2OC)C[C@@]2(C(=O)OCC)CCC=C12	x	x	u	u	x	n
COc1ccc(-c2cn3c(n2)sc2cc(C(=O)NCCCc4ccccc4)ccc23)cc1	x	n	n	n	x	x
CCCCNC(=O)C(C1CCCCC1)N(CCN(C)C)C(=O)CCCN1C(=O)NC(c2ccc(-c3ccccc3)cc2)C(C(=O)OCc2ccccc2)=C1C (centres undefined)	u	n	x	x	x	x
Cc1ccc(CNC(=O)COC(=O)c2ccc(S(=O)(=O)NCc3ccco3)cc2)cc1	n	n	n	n	n	n
O=C(/C=C/c1ccc(Cl)cc1Cl)N1CCN(c2ccccc2[N+](=O)[O-])CC1	u	n	n	u	n	-60
Cc1ccc(-c2noc(-c3ccno3)n2)cc1	u	n	n	n	n	n
COc1ccccc1C(NC(=O)C1CCN(CCOc2ccccc2)CC1)c1ccccn1 (centres undefined)	x	x	u	u	x	n
Cn1c(SCC(=O)N2c3ccccc3CCc3ccccc32)nnc1-c1cc2ccccc2cc1O	n	n	16µM	15µM	n	u
N=c1c2ccccc2nc2n1CCCCCCCCCCC2	x	x	5.2µM	7.3µM	n	-87
COc1ccc(-c2csc(Nc3ccccc3)n2)cc1	u	n	u	u	u	-56.4
Cc1cc(OCC(=O)NCc2ccccn2)c2c(C)c(Cc3ccccc3)c(=O)oc2c1	u	n	u	u	n	n

From PubChem
